Among the data in PubChem BioAssay AID932 (The Scripps Research Institute Molecular Screening Center, 2007) are activation (% of control) values, retold here.

SMILES strings stand for the structures. Out of some 200,000 compounds screened, about 5,100 (2.5%) were called active. This is one part of a sample in which actives are shown more often than they occur. Unmarked numbers belong to inactive results.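 The calls were made as follows: active = activation above the screen-wide mean activation plus 3 SD (cut at about 130% in these data); inactive = the rest.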

A short description of the assay: potentiators of IFN-gamma driven STAT1 reporter – cell-based, HTS, luciferase reporter, primary screen (AID 932).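 Also: raw ratio to IFN-gamma control signal so 100% means no change and 0% no light.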 The following applies: NIH 3T3 STAT1-luciferase reporter, luminescence, at 5.5 µM, active compounds read high, 100% = IFN-gamma alone, no compound. A general note: In a reporter assay the amount or activity of a reporter protein is the signal.
Consider `CN(C)/C=C/C(=O)c1cnc2sccn2c1=O`, for which the activation (% of control) was 105%.

`CC(NC(=O)COC(=O)c1ccc2c(c1)OCO2)c1ccccc1` (stereo not given): the activation (% of control) was 102%.

`COc1ccc(N2CCN(C(=S)Nc3ccc(S(N)(=O)=O)cc3)CC2)cc1`: the activation (% of control) was 89.8%.

Regarding `CCOC(=O)c1ccc(-c2ccc(C(=O)Nc3cccnc3)o2)cc1`, the activation (% of control) is 132% (active).

For the compound `CC(C)(C)n1nc2c(c1NC(=O)c1cc3ccccc3o1)CSC2`, the activation (% of control) was 97.4%.

In the case of `CCc1cc2c(=O)c(-c3nc4ccccc4n3C)c(CCCC(=O)O)oc2cc1OC(=O)C(C)(C)C`, the activation (% of control) is 90.5%.

Consider `CC(=O)Nc1cccc(-c2csc(Nc3cccc(C)n3)n2)c1`, for which the activation (% of control) was 175% (active).

On to `CN(CC(=O)Nc1ccccc1[N+](=O)[O-])Cc1ccc(Br)cc1`, for which the activation (% of control) was 97.7%.

Turning to `Cc1nonc1C(=O)N/N=C/c1ccc(O)cc1`, the activation (% of control) was 135% (active).

On to `COc1ccc(C2Nc3ccccc3C(=O)N2Cc2ccccc2)cc1Cn1nnc2ccccc21` (stereo not given), for which the activation (% of control) was 101%.

In the case of `Cc1cc(Oc2ccccc2)nc(N2CCOCC2)n1`, the activation (% of control) is 100%.

For `COc1ccc2nc(NC(=O)c3ccc(Br)s3)sc2c1`, the activation (% of control) was 158% (active).

As to `Cc1ccc(/C=N/NC(=O)CSc2nc3ccccc3o2)cc1`, the activation (% of control) is 111%.

As to `Cc1ccc(NC(=O)c2ccc(S(=O)(=O)NCC3CCCO3)cc2)cc1C` (stereo not given), the activation (% of control) was 103%.

As for `CC(OC(=O)CNS(=O)(=O)/C=C/c1ccccc1)C(=O)Nc1ccc(S(=O)(=O)N2CCCC2)cc1` (stereo not given), the activation (% of control) was 89%.

With `COC(=O)C1=C(N)Oc2c(oc(CO)cc2=O)C1c1c(F)cccc1Cl` (stereo not given), the activation (% of control) was 95.5%.

Turning to `O=C(CC12CC3CC(CC(C3)C1)C2)NCc1ccco1`, the activation (% of control) is 97.2%.

Turning to `O=C(NCc1ccccc1Cl)c1csc2c1CCCCC2`, the activation (% of control) is 107%.

In the case of `Cc1ccc(C(=O)Nc2ccc(C)c(S(=O)(=O)N(C)C)c2)s1`, the activation (% of control) is 141% (active).

For the compound `CCC(=O)N1c2ccc(S(=O)(=O)CCC(=O)N3CCN(c4ccccc4)CC3)cc2CC1C` (stereo not given), the activation (% of control) is 101%.

For the compound `C/C(=N/NC(=O)c1ccc(Br)o1)c1ccc(C)o1`, the activation (% of control) is 112%.

With `O=C(NCCSc1ccccc1)c1ccco1`, the activation (% of control) is 134% (active).

Turning to `CCn1c(CNS(=O)(=O)c2ccc(Cl)cc2)n[nH]c1=S`, the activation (% of control) is 94.3%.

For `OCCCN1c2ccccc2Nc2nnc(-c3ccccc3)cc21`, the activation (% of control) was 156% (active).

With `COc1ccc(OCC(=O)NNC(=O)c2cccc(C)c2)cc1`, the activation (% of control) is 103%.

`COc1cc(CNc2ncn[nH]2)ccc1OCc1ccccc1C`: the activation (% of control) was 131% (active).

As to `COc1ccc(OC)c(/C=C/C(=O)OCC(=O)Nc2ccc3c(c2)OCCO3)c1`, the activation (% of control) was 98.4%.

As to `CCc1ccc(NC(=O)N2CCN(c3ccccc3)CC2)cc1`, the activation (% of control) is 109%.

Regarding `CCCC(=O)Nc1nc2ccc(NC(=O)c3c(F)c(F)c(OC)c(F)c3F)cc2s1`, the activation (% of control) was 102%.

As to `O=C(Nc1ccc(F)c([N+](=O)[O-])c1)C1CC(=O)N(Cc2ccccc2)C1` (stereo not given), the activation (% of control) was 95.9%.

`CCC(C)N(C(=O)COC(=O)C1C(C(=O)OC)=C(C)NC(C)=C1C(=O)OC)C1CCS(=O)(=O)C1` (stereo not given): the activation (% of control) was 102%.

As to `Cc1ccnc(NC(=O)c2ccc(Cl)c([N+](=O)[O-])c2)c1`, the activation (% of control) is 95.8%.

For the compound `CCCCn1c(=O)c(C(C)=O)c(O)c2ccccc21`, the activation (% of control) is 95.7%.

As for `O=C(Nc1nnc(CCc2ccccc2)s1)C1CCCO1` (stereo not given), the activation (% of control) was 109%.

As for `CCOC(=O)C(C)n1cnc2sc(C)c(C)c2c1=O` (stereo not given), the activation (% of control) is 105%.

In the case of `CN(CCOc1ccc(Br)cc1)CC(=O)Nc1cccc(S(=O)(=O)NC2=NCCC2)c1`, the activation (% of control) is 97.5%.

`CC1CCC(NC(=O)C2c3ccccc3C(=O)N2Cc2ccc3c(c2)OCO3)CC1` (stereo not given): the activation (% of control) was 89.6%.

With `Nc1ncc(-c2cc3ccccc3oc2=O)s1`, the activation (% of control) is 166% (active).

As for `CC1CCN(C(=S)c2ccc(-c3ccc(Cl)cc3Cl)o2)CC1`, the activation (% of control) is 85.7%.

As for `O=C(CCN1CCCCC1)N=Nc1c(O)[nH]c2ccccc12`, the activation (% of control) is 93.5%.

As for `CCOC(=O)C1(Cc2ccccc2C(F)(F)F)CCN(C(=O)c2cc(C)n(C)n2)CC1`, the activation (% of control) is 131% (active).

With `Cc1cccc(NC(=S)NC(=O)c2ccc(Br)o2)c1`, the activation (% of control) was 125%.

In the case of `COc1ccc(C(=O)NCc2nnc(SCCOc3ccccc3)n2C)cc1`, the activation (% of control) was 102%.

Consider `CCCCCC(=O)Nc1ccc(S(=O)(=O)Nc2ccc(Cl)nn2)cc1`, for which the activation (% of control) is 102%.

In the case of `CC(C)C(=O)Nc1cccc(NC(=O)c2ccc([N+](=O)[O-])cc2Cl)c1`, the activation (% of control) was 112%.

As for `CC(=O)c1sc(NC(=O)c2cccc3ccccc23)nc1C`, the activation (% of control) is 114%.

Consider `N#Cc1c(NC(=O)C2CCCO2)sc2c1CCCCC2` (stereo not given), for which the activation (% of control) was 139% (active).

As for `COc1ccc2nc(Nc3nc4ccc(NC(C)=O)cc4s3)sc2c1`, the activation (% of control) is 109%.

Turning to `CCc1nnc(NC(=O)c2cccc(S(=O)(=O)N(C)c3ccc(OC)cc3)c2)s1`, the activation (% of control) was 86.1%.

For `Cc1ccccc1OCC(O)CN1CCN(c2ccccn2)CC1` (stereo not given), the activation (% of control) is 104%.

Take `CCc1nc(C)cn1S(=O)(=O)c1cc([N+](=O)[O-])ccc1Cl`: the activation (% of control) is 87.5%.

`Clc1ccc(-c2ncc3ccccn23)c(Cl)c1`: the activation (% of control) is 112%.

`N#Cc1c(NC(=O)C2CC(Cl)=CCC2C(=O)O)sc2c1CCCCC2` (stereo not given): the activation (% of control) is 103%.

In the case of `O=C(N/N=C\c1ccc(Br)cc1)c1ccc(Cn2cccn2)o1`, the activation (% of control) was 118%.

On to `COC(=O)c1ccc(-n2cnc3ccccc32)nc1`, for which the activation (% of control) is 129% (active).

With `c1n[nH]c(NCc2ccc3c(c2)OCO3)n1`, the activation (% of control) was 89.7%.

Turning to `Cc1cc(C)cc(C(=O)NC2C(=O)N3C(C(=O)O)=C(CSc4nnc(C)s4)CSC23)c1` (stereo not given), the activation (% of control) was 93.1%.

Turning to `CCS(=O)(=O)n1nc(-c2ccc(OC)cc2)nc1SC`, the activation (% of control) is 112%.

`CC(C)(C)NC(=O)Cn1nnc(-c2ccccc2Cl)n1`: the activation (% of control) is 142% (active).

Turning to `Cc1cc(-c2n[nH]c(=S)n2-c2ccc(C)c(C)c2)no1`, the activation (% of control) was 90.1%.

In the case of `CNC(=O)COC(=O)c1cc(-c2ccc(OC)cc2)nc2ccccc12`, the activation (% of control) is 99.7%.

Take `CCOc1ccc(S(=O)(=O)Nc2ccncc2)c(C)c1C`: the activation (% of control) was 97%.

Regarding `Cc1ccc(-n2nc3cc(C)c(NC(=O)c4cccnc4)cc3n2)cc1`, the activation (% of control) was 118%.

Take `Cc1ccc(-c2cc(C(=O)N3CCc4ccccc4C3)no2)cc1`: the activation (% of control) was 97.3%.

`COc1ccc(/C(N)=N/OC(=O)Oc2ccccc2)cc1`: the activation (% of control) was 98.3%.
